Reference: PubChem BioAssay (Tox21)
Inconclusive results are not listed. Entries that show only a call come without a potency. Active and inactive are the calls of the source. Unless noted, calls follow the shape of the dose curve; as a rule, active = well fitted curve in the direction sought with a large enough effect in the repeat runs; inconclusive = weak or mixed curves; inactive = no such curve, though single readings can be large; an effect the other way counts as inactive or inconclusive.

Assays:
[1] = qHTS assay to identify small molecule antagonists of the glucocorticoid receptor (GR) signaling pathway - cell viability counter screen (AID 720693); also: nearly all actives have a fitted effect of over 55% in size
[2] = qHTS assay for identifying genotoxic compounds that show differential cytotoxicity against isogenic chicken DT40 cell lines with known DNA damage response pathways - wild type cell line (AID 743012); also: nearly all actives have a fitted effect of over 60% in size; also: potency is read from the fitted curve at half-maximal effect
Outline: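 Quantitative HTS on parental DT40 cells: 40 h compound treatment at 37 C/5% CO2, with viability then determined by CellTiter-Glo luminescence. Values serve as the DNA repair-proficient reference for differential cytotoxicity.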

[3] = qHTS assay for identifying genotoxic compounds that show differential cytotoxicity against isogenic chicken DT40 cell lines with known DNA damage response pathways - Rev3 mutant cell line (AID 743014); also: nearly all actives have a fitted effect of over 55% in size; also: potency is read from the fitted curve at half-maximal effect
[4] = qHTS assay for identifying genotoxic compounds that show differential cytotoxicity against isogenic chicken DT40 cell lines with known DNA damage response pathways - Rad54/Ku70 mutant cell line (AID 743015); also: nearly all actives have a fitted effect of over 60% in size; also: potency is read from the fitted curve at half-maximal effect
[5] = qHTS assay to identify small molecule antagonists of the androgen receptor (AR) signaling pathway - cell viability counter screen (AID 743033; also: nearly all actives have a fitted effect of over 45% in size)
[6] = qHTS assay to identify small molecule antagonists of the androgen receptor (AR) signaling pathway using the MDA cell line - cell viability counter screen (AID 743041; also: nearly all actives have a fitted effect of over 45% in size)
Outline: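 R1881-driven MDA-kb2 AR-luc cells, 3,000/well, were dosed with library compounds for 16 h; cell health came from CellTiter-Fluor fluorescence in the reporter wells.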

[7] = qHTS assay to identify small molecule antagonists of the thyroid receptor (TR) signaling pathway - cell viability counter screen (AID 743064); also: nearly all actives have a fitted effect of over 50% in size
Outline: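 GH3.TRE-Luc cells, 4 h pre-plating; cpd + T3 1 nM final; 37 °C 23.5 h; CellTiter-Fluor 30 min; fluorescence read.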

[8] = qHTS assay to identify small molecule antagonists of the thyroid receptor (TR) signaling pathway (AID 743065); also: series mostly up to about 70 µM; nearly all actives have a fitted effect of over 55% in size
Outline: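 Antagonism measured as loss of luciferase signal in GH3 cells stably carrying a TRE-luciferase reporter, co-treated with compound and T3 (1 nM final) for 23.5 h at 37 C. Viability was read in the same well by CellTiter-Fluor.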

[9] = tested on: thyroid hormone receptor (rat, GH3 cells); experiment: qHTS assay to identify small molecule agonists of the thyroid receptor (TR) signaling pathway (AID 743066; calls by dose curve)
[10] = target: Estrogen receptor (Homo sapiens) (UniProt P03372); experiment: qHTS assay to identify small molecule antagonists of the estrogen receptor alpha (ER-alpha) signaling pathway (AID 743069; active = well fitted curve in the direction sought with a large enough effect in the signal ratio in the repeat runs, not every such curve was filed as active; the % refers to the signal ratio)
Sequence of Estrogen receptor (Homo sapiens) (P03372 whole entry, looked up): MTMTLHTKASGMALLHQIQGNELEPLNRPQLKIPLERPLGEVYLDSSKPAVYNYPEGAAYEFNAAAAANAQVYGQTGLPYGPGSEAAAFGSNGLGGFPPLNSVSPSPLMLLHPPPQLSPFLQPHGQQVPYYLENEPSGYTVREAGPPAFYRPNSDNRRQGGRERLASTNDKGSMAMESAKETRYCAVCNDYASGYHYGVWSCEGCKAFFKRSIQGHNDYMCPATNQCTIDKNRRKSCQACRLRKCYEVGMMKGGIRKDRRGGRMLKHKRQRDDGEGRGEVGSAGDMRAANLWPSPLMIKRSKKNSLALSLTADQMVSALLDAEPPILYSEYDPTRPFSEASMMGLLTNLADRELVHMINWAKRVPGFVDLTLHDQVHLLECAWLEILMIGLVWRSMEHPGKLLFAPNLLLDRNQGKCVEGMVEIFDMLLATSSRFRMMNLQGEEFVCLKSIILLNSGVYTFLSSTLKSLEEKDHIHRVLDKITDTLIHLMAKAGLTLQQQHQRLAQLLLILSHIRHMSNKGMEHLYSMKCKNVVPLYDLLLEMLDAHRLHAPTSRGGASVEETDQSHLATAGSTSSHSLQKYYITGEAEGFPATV
Outline: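 Compound effects are measured against 17beta-estradiol stimulation in HEK293 cells with a UAS-controlled beta-lactamase reporter for ER-alpha. Exposure lasts 18 hr at 37C; LiveBLAzer B/G FRET substrate follows for 2 hr at room temperature.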

[11] = qHTS assay to identify small molecule antagonists of the estrogen receptor alpha (ER-alpha) signaling pathway - cell viability counter screen (AID 743074; calls by dose curve;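 also: HEK293 cells carrying ER-alpha-UAS-bla reporter stimulated with 17beta-estradiol; nearly all actives have a fitted effect of over 45% in size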)
[12] = target: Estrogen receptor (Homo sapiens) (UniProt P03372); experiment: qHTS assay to identify small molecule agonists of the estrogen receptor alpha (ER-alpha) signaling pathway (AID 743075; calls by dose curve)
[13] = target: Estrogen receptor (Homo sapiens) (UniProt P03372); experiment: qHTS assay to identify small molecule agonists of the estrogen receptor alpha (ER-alpha) signaling pathway using the BG1 cell line (AID 743079); also: nearly all actives have a fitted effect of over 20% in size
[14] = qHTS assay to identify small molecule antagonists of the estrogen receptor alpha (ER-alpha) signaling pathway using the BG1 cell line (AID 743080; calls by dose curve;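 also: BG1 cells stimulated with 17beta-estradiol alongside compound; series mostly up to about 70 µM; nearly all actives have a fitted effect of over 25% in size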)
Outline: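 BG1-Luc-4E2 cells (endogenous full-length ER-alpha, 4xERE luciferase) hormone-starved 5 days in charcoal-stripped FBS, plated 4,000/well for 24 h, then compound plus 17beta-estradiol for 21.5 h at 37 C; ONE-Glo luminescence read.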

[15] = qHTS assay to identify small molecule antagonists of the estrogen receptor alpha (ER-alpha) signaling pathway using the BG1 cell line - cell viability counter screen (AID 743081);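 also: compound given together with 17beta-estradiol as the ER stimulus; series mostly up to about 70 µM; nearly all actives have a fitted effect of over 45% in size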
Aromatase (Homo sapiens) = Aromatase (Homo sapiens) (UniProt P11511); experiment: qHTS assay to identify aromatase inhibitors (AID 743083); also: series mostly up to about 70 µM; nearly all actives have a fitted effect of over 55% in size
Sequence of Aromatase (Homo sapiens) (P11511 whole entry, looked up): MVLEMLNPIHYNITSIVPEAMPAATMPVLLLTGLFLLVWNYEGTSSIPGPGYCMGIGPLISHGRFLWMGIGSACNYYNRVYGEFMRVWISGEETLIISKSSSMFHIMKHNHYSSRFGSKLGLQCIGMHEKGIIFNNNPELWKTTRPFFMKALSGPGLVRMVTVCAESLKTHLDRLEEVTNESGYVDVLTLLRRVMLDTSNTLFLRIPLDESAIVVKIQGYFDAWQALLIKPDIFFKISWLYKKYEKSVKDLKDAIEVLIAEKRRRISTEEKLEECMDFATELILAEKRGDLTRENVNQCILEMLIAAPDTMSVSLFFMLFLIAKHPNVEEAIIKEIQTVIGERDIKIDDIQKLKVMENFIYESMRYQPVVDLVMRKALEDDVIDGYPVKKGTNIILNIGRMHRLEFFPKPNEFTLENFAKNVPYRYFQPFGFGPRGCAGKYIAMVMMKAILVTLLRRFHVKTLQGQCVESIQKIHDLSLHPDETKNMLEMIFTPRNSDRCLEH

[16] = qHTS assay to identify aromatase inhibitors - cell viability counter screen (AID 743084); also: potency is read from the fitted curve at half-maximal effect

| Compound | Potency [1] | Potency [2] | Potency [3] | Potency [4] | Potency [5] | Potency [6] | Potency [7] | Potency [8] | Potency [9] | Potency [10] | Potency [11] | Potency [12] | Potency [13] | Potency [14] | Potency [15] | Potency (Aromatase (Homo sapiens)) | Potency [16] |
| --- | --- | --- | --- | --- | --- | --- | --- | --- | --- | --- | --- | --- | --- | --- | --- | --- | --- |
| O=c1[nH]c2cc(C(F)(F)F)c(N3CCOCC3)cc2n(CP(=O)(O)O)c1=O | inactive | inactive | inactive | inactive | inactive | inactive | inactive | inactive | inactive | inactive | inactive | inactive | inactive | inactive | inactive | inactive | inactive |
| O=C(O)CNC(=O)c1ccccc1I | inactive | inactive | inactive | inactive | inactive | inactive | inactive | inactive | inactive | inactive | inactive | inactive | inactive | inactive | inactive | inactive | inactive |
| O=C(Nc1ccc(C(=O)O)c(O)c1)c1ccccc1 | inactive | inactive | inactive | inactive | inactive | inactive | inactive | inactive | inactive | inactive | inactive | inactive | inactive | inactive | inactive | inactive | inactive |
| O=C(O)CCCc1c[nH]c2ccccc12 | inactive | inactive | inactive | inactive | inactive | inactive | inactive | inactive | inactive |  | inactive |  |  |  | inactive | inactive | inactive |
| Cc1cc([N+](=O)[O-])ccc1N | inactive | inactive | inactive | inactive | inactive | inactive | inactive | inactive | inactive | inactive |  | inactive |  | inactive | inactive |  | 53.8 µM (active) |
| CC(=O)NNC(C)=O | inactive | inactive | inactive | inactive | inactive | inactive | inactive | inactive | inactive | inactive | inactive | inactive | inactive | inactive | inactive | inactive | inactive |
| CCOCCC(=O)OCC | inactive | inactive | inactive | inactive | inactive | inactive | inactive | inactive | inactive | inactive | inactive | inactive | inactive | inactive | inactive | inactive | inactive |
| CCCCCCOC(=O)CCCCC | inactive | inactive | inactive | inactive | inactive | inactive | inactive | inactive | inactive |  | inactive |  |  |  | inactive | inactive | inactive |
| Cc1ccc(S(=O)(=O)NC(=O)NC2CCCCC2)cc1 | inactive | inactive | inactive | inactive | inactive | inactive | inactive | inactive | inactive | inactive | inactive | inactive | inactive | inactive | inactive | inactive | inactive |
| CSSc1ccoc1C | inactive | 19.2 µM (active) | 34.2 µM (active) | 19.2 µM (active) | inactive | inactive | inactive | inactive | inactive |  | inactive |  |  |  | inactive | inactive | inactive |
| CCCCCCC(CO)CCCC (stereo not drawn) | inactive | inactive | inactive | inactive | inactive | inactive | inactive | inactive | inactive |  | inactive |  |  |  | inactive | inactive | inactive |
| COc1cc(NS(=O)(=O)c2ccc(N)cc2)nc(C)n1 | inactive | inactive | inactive | inactive | inactive | inactive | inactive | inactive | inactive | inactive | inactive | inactive | inactive | inactive | inactive | inactive | inactive |
| Cc1c[nH]c2ccccc12 | inactive | inactive | inactive | inactive | inactive | inactive | inactive | inactive | inactive |  | inactive |  |  |  | inactive | inactive | inactive |
| CC(C)N(C)C | inactive | inactive | inactive | inactive | inactive | inactive | inactive | inactive | inactive | inactive | inactive | inactive | inactive | inactive | inactive | inactive | inactive |
| O=C(NC(Cc1cc(=O)[nH]c2ccccc12)C(=O)O)c1ccc(Cl)cc1 (stereo not drawn) | inactive | inactive | inactive | inactive | inactive | inactive | inactive | inactive | inactive | inactive | inactive | inactive | inactive | inactive | inactive | inactive | inactive |
| COc1ccc(N)c([N+](=O)[O-])c1 | inactive | inactive | inactive | inactive | inactive | inactive | inactive | inactive | inactive |  | inactive |  |  |  | inactive | inactive | inactive |
| COC(CC(C)CCCC(C)(C)O)OC (stereo not drawn) | inactive | inactive | inactive | inactive | inactive | inactive | inactive | inactive | inactive |  | inactive |  |  |  | inactive | inactive | inactive |
